Data reported in PubChem BioAssay (Tox21).
Inconclusive results are not listed. Unmarked numbers belong to inactive results. Activity calls are given as the source filed them. Calls follow the shape of the dose curve; as a rule, active = well fitted inhibition curve with a large enough effect in the repeat runs; inconclusive = weak or mixed curves; inactive = flat fitted curve, though single readings scatter.

These compounds were tested against Luciferin 4-monooxygenase (Photinus pyralis) (UniProt P08659) (assay: qHTS assay to identify small molecule inhibitors of firefly luciferase (AID 1224835; also: nearly all actives have a fitted effect of over 25% in size)). Settings: purified P. pyralis luciferase, luminescence inhibition; series mostly up to 115 µM; activity change, negative = inhibition: at the top concentration.
Source text: U.S. Tox21 Program National Center for Advancing Translational Sciences [NCATS] NIH Chemical Genomics Center [NCGC] U.S. Environmental Protection Agency [EPA] National Institutes of Environmental Health Sciences [NIEHS] National Toxicology Program [NTP] U.S. Food and Drug Administration [FDA] Tox21 Assay Overview: Firefly (Photinus pyralis) luciferase is one of the most commonly used transcriptional reporters. Firefly luciferase reporter-gene assays are generally considered one of the most sensitive assay types (Wood, 1995; Wood, 1998). However, it was initially observed, in 1991, by Thompson et al., that compounds that resemble the substrates of firefly luciferase (FLuc) can act as competitive inhibitors of the enzyme, and that these compounds, upon interaction with luciferase in the cell, can actually stabilize the protein and increase its half-life. Previous profiling work by other groups to determine the prevalence of compounds that affect FLuc enzymatic activity (PubChem AID 411) identified that ~3% of the MLSMR library (then at ~72K) inhibited FLuc. […] Thus the Tox21 10K library is profiled for activity against FLuc using a biochemical assay of purified FLuc and KM concentrations of FLuc substrates (D-luciferin and ATP).
These assay plates were then treated with 23nL of compound or DMSO using a Kalypsys pin tool, which allows for delivery of a 6-point interplate titration of each compound to the assay plate (quantitative HTS.) 1 uL of firefly luciferase mix (containing 50 mM Tris acetate, pH 7.6, 0.04 uM P. pyralis luciferase, 0.01% Tween, 0.05% BSA and dH2O) was then delivered by FRD to each well. Luciferase activity was then measured using a ViewLux CCD imager.
% is scaled to controls: 0 for no effect and ±100 for the full control effect; potency is read from the fitted curve at half-maximal effect.

Sequence of Luciferin 4-monooxygenase (Photinus pyralis) (P08659 whole entry, looked up): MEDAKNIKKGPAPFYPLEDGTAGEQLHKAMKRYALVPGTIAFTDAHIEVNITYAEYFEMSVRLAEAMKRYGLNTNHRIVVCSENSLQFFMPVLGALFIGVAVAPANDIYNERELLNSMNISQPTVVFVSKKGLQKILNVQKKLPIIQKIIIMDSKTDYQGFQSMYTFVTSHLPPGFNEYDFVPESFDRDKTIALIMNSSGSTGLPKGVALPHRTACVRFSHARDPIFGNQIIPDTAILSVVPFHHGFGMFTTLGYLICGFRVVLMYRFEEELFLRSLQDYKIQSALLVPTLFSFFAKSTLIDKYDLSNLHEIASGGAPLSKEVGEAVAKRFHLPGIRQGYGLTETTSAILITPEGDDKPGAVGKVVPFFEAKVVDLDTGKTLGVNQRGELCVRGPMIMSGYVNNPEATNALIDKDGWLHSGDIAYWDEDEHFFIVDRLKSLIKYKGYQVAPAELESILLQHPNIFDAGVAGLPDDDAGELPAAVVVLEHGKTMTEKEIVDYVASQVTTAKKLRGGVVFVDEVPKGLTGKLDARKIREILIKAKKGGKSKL

Point of comparison: `CN(C)Cc1ccccc1`, “activity change, negative = inhibition” value 6.99%. Against it:
- Cc1cc(S(=O)(=O)O)c(N)cc1Cl — lower, -0.297%
- COc1nc(C)nc(NC(=O)NS(=O)(=O)c2ccccc2OCCCl)n1 — higher, 7.84%
- CCCCCCC — lower, -11.6%
- CC(C)=CCCC(C)CCOC=O (stereo not given) — lower, 0.0567%
- O=C1CCCCC1C1CCCCC1 (stereo not given) — lower, -0.843%
- CC(=O)Nc1ccc(C)c(Cl)c1 — lower, 3.9%
- CC(C)(CO)[C@@H](O)C(=O)NCCC(=O)O — lower, 6.35%
- CCOC(=O)CS — lower, -3.19%
- O=C(Cl)c1cccc([N+](=O)[O-])c1 — lower, 5.1%
- Cc1ccc(C)c(N)c1 — lower, 3.18%
- CO[Si](C)(C)OC — lower, 5.28%
- CC(C)Nc1nc(N)nc(Cl)n1 — lower, 3.36%
- O=C(O)c1cccc(Cl)c1Cl — lower, -8.51%
- OC[C@H]1O[C@@H](O[C@H]2[C@H](O)[C@@H](O)[C@H](O)O[C@@H]2CO)[C@H](O)[C@@H](O)[C@H]1O — lower, 0.171%
- CC(C)CCCCCCc1ccc(OCCOCCO)cc1 — lower, 4.06%

Point of comparison: `Cc1cccc(C)c1NC(=O)CN1CCCCCC1`, “activity change, negative = inhibition” value 4.93% [at 52.9 µM]. Against it:
- COc1ccc(S(=O)(=O)Nc2nnc(CC(C)C)s2)cc1 — lower, -2.22% [at 52.9 µM]
- CC(=O)Oc1cc(C(C)C)c(OCCN(C)C)cc1C — lower, -2.56% [at 52.9 µM]
- CCc1cc2cc(OC)c(OC)cc2c(Cc2ccccc2)n1 — lower, 2.31% [at 52.9 µM]
- COC(=O)/C=C(/C)N — lower, 1.5% [at 52.9 µM]
- COC(=O)N[C@H](C(=O)N[C@@H](Cc1ccccc1)[C@@H](O)CN(Cc1ccc(-c2ccccn2)cc1)NC(=O)[C@@H](NC(=O)OC)C(C)(C)C)C(C)(C)C — lower, 2.24% [at 52.9 µM]
- CN1CCN(c2c(F)cc3c(=O)c(C(=O)O)cn4c3c2SCC4)CC1 — lower, -0.417% [at 52.9 µM]
- Cn1cnc2c(F)c(Nc3ccc(Br)cc3Cl)c(C(=O)NOCCO)cc21 — lower, 0.657% [at 52.9 µM]
- O=C(O)[C@@H](O)[C@H](O)[C@H](O)[C@@H](O)C(=O)O — lower, -2.16% [at 52.9 µM]
- Cc1ncc(CO)c(CN)c1O — lower, -0.353% [at 52.9 µM]
- C=CCc1cc(OC)c(O)c(C(=O)NCCO)c1 — lower, -6.63% [at 52.9 µM]
- O=C1N(c2ccccc2)c2ccccc2C1(Cc1ccncc1)Cc1ccncc1 — lower, 0.96% [at 52.9 µM]
- CCCCOc1cc(C(=O)NCCN(CC)CC)c2ccccc2n1 — lower, -0.776% [at 52.9 µM]
- O=c1[nH]c(=O)n([C@H]2C[C@H](O)[C@@H](CO)O2)cc1C(F)(F)F — lower, 0% [at 52.9 µM]
- NC/C=C/C(=O)O — lower, -1.19% [at 52.9 µM]
- CCCNC(C)C(=O)Nc1c(C)csc1C(=O)OC (stereo not given) — lower, 3.66% [at 52.9 µM]
- CCCNC(C)(C)COC(=O)c1ccccc1 — lower, 0.332% [at 52.9 µM]
- CCCCNc1ccc(C(=O)OCCN(CC)CC)cc1 — lower, 0.659% [at 52.9 µM]
- CC1(C)O[C@@H]2C[C@H]3[C@@H]4CCC5=CC(=O)CC[C@]5(C)[C@@]4(F)[C@@H](O)C[C@]3(C)[C@]2(C(=O)CCl)O1 — lower, -4.76% [at 52.9 µM]
- CCN(CCCc1ccccc1)CCCc1ccccc1 — lower, 3.36% [at 52.9 µM]
- C[C@@H](N)C(=O)O — lower, 0.574% [at 52.9 µM]

In the case of `C[C@@H]1CN(c2c(F)c(F)c3c(=O)c(C(=O)O)cn(C4CC4)c3c2F)C[C@H](C)N1`, the activity change, negative = inhibition is reported as 4.05% [at 23.6 µM].

For `Cc1cc2nc(N)sc2cc1C`, the Potency was 5.69 µM (active).
`CCCCCCOc1ccc(N)cc1` was tested, and the Potency was 31.7 µM (active).
